Reference: PubChem BioAssay (NCATS)
Unmarked numbers belong to inactive results. The source made the active and inactive calls. Calls come from the whole dose curve; as a rule, active = well fitted curve in the direction sought with a large enough effect; inactive = no such curve, though single readings can be large or run the other way.

assay: qHTS for small molecule inhibitors of Yes1 kinase: Counter Assay (AID 686950); details: series mostly up to 76.9 µM; activity change, negative = inhibition: at the top concentration;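 note: no kinase present so only ADP-Glo detection of a fixed ADP amount is tested; luminescence from ADP-Glo reporting ADP in a fixed ATP and ADP mixture; 0% = DMSO wells with ATP plus ADP and -100% = ATP-only wells without ADP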
Method in brief: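 Luminescence read-out from ADP-Glo quantifies a fixed ADP amount (0.02 mM ADP with 0.08 mM ATP) after 60 min at room temperature; signal is normalized between DMSO wells with ATP/ADP and with 0.1 mM ATP alone.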

SMILES | activity change, negative = inhibition | outcome
CCCN1CCCC(c2ccc(Nc3nc(Nc4cc(F)ccc4C(N)=O)c4cc[nH]c4n3)c(OC)c2)C1 (stereo not given) | 251% | 
COc1cccc(-n2ncc3c(NN=Cc4ccc(C)cc4)ncnc32)c1 | 0.204% | 
Fc1ccc(Nc2nccc(-c3c(-c4ccc(C(F)(F)F)cc4)nn4ncccc34)n2)cc1F | 4.62% | 
COc1ccc2nc3c4nc5ccc(OC)cc5c4c4c(=O)[nH]c(=O)c4c3c2c1 | -2.58% | 
O=C(Nc1n[nH]c2cc(-c3ccc(F)cc3)ccc12)C1CC1 | 4.33% | 
Fc1ccc(-c2ncn(C3CCNCC3)c2-c2ccnc(Oc3ccc4c(c3)OCO4)n2)cc1 | -0.463% | 
CN(C)CCOc1ccc(-c2cc(-c3ccc4c(c3)CCC4=NO)c(-c3ccncc3)o2)cc1 | 21.2% | 
CCC(=O)Nc1ccc(C)c(-c2ccc(C(=O)NCC3CC3)cc2)c1 | 2.01% | 
c1cnn2ncc(-c3ccnc(Nc4ccc5c(c4)OCCO5)n3)c2c1 | -1.82% | 
O=C1NC(=O)C(c2ccccc2Cl)=C1Nc1cc(Cl)c(O)c(Cl)c1 | -1.75% | 
CS(=O)(=O)CCNCc1ccoc1-c1ccc2ncnc(Nc3ccc(OCc4ccccc4)cc3)c2c1 | 0.973% | 
CC(=O)Nc1cccc(C#Cc2cncnc2Nc2ccc(OCc3cccc(F)c3)c(Cl)c2)n1 | 4.46% | 
NC(=O)c1sc(-n2cnc3ccc(C(F)(F)F)cc32)cc1OCc1ccccc1Br | 2.03% | 
OCCCNc1nccc(-c2c(-c3ccc(F)cc3)nn3cc(C(F)(F)F)ccc23)n1 | -3.91% | 
CCCN1CCC(Oc2cc(Nc3nc(Nc4cccc(F)c4C(N)=O)c4cc[nH]c4n3)c(OC)cc2Cl)CC1 | 1.1% | 
Nc1nccc(-c2c(-c3ccc(F)cc3)nn3cc(C(F)(F)F)ccc23)n1 | 4.35% | 
Fc1cccc(COc2ccc(Nc3ncnc4cc(-c5ccc[nH]5)sc34)cc2Cl)c1 | 1.31% | 
CC1=C(C(=O)Nc2ccc3[nH]ncc3c2)C(c2ccc(F)cc2)N=C(c2ccc(C(F)(F)F)nc2)N1 (stereo not given) | 0.65% | 
CCn1c(-c2nonc2N)nc2c(C#CC(C)(C)O)nc(OCC(N)c3ccccc3)cc21 (stereo not given) |  | inactive
COc1cccc(C=NNc2ncnc3c2cnn3-c2cccc(OC)c2)c1 | -2.8% | 

SMILES | activity change, negative = inhibition | outcome
Fc1ccc(-c2ncn(CCCN3CCOCC3)c2-c2ccncc2)cc1 | -2.87% | 
COc1ccccc1C1=C(Nc2ccccc2)C(=O)NC1=O | -2.08% | 
COc1ccc2ncn(-c3cc(OC(C)c4ccccc4Cl)c(C(N)=O)s3)c2c1 (stereo not given) | 6.21% | 
O=S(=O)(CCOCc1ccc(-c2ccc3ncnc(Nc4ccc(OCc5cccc(F)c5)c(Cl)c4)c3c2)o1)c1ccccc1 | 0.528% | 
CC(C)c1ccc(-c2cc(-c3cn[nH]c3-c3ccccn3)ccn2)cc1 | -3.94% | 
CCn1c(-c2nonc2N)nc2ccccc21 | 2.83% | 
Fc1ccc(-c2ncn(C3CCNCC3)c2-c2ccnc(Oc3ccc(Cl)cc3)n2)cc1 | -4.64% | 
Nc1nc(-c2ccccn2)c(-c2ccc3ncccc3n2)s1 | 2.75% | 
COc1cc2c(cc1Nc1nc(Nc3ccsc3C(N)=O)c3cc[nH]c3n1)N(C(=O)CN(C)C)CCC2(C)C | 477% | 
Cc1ccc(C(=O)NC2CCC2)cc1-c1ccc(C(=O)NCC2CC2)cc1 | 0.632% | 
CCc1nn2ncccc2c1-c1ccnc(NC2CC2)n1 | 12.6% | 
CC(Oc1cc(-n2cnc3ccc(OCC(O)CO)cc32)sc1C(N)=O)c1ccccc1Cl (stereo not given) | -0.118% | 
O=S(=O)(CCNCc1ccc(-c2ccc3ncnc(Nc4ccc(OCc5cccc(F)c5)c(Cl)c4)c3c2)o1)c1ccccc1 | 7.85% | 
CS(=O)(=O)CCNCc1nc(-c2ccc3ncnc(Nc4ccc(OCc5cccc(C(F)(F)F)c5)cc4)c3c2)cs1 | 3.91% | 
O=C(Nc1n[nH]c2nnc(-c3cccnc3)cc12)C1CC1 | 7.05% | 
Cc1cccc(Nc2ncc(-c3ccccc3)o2)c1 | -3.11% | 
CN(C)CCCNc1nccc(-c2c(-c3ccc(F)cc3)nn3cc(C(F)(F)F)ccc23)n1 | -1.16% | 
O=C1NC(=O)C(c2ccccc2)=C1Nc1ccccc1 | -1.63% | 
CCS(=O)(=O)c1ccc(OC)c(Nc2ncc(-c3ccccc3Cl)o2)c1 | 2.38% | 
Fc1cccc(COc2ccc(Nc3ncnc4sc(-c5cccs5)cc34)cc2Cl)c1 | 1.37% | 
